Results published in PubChem BioAssay (EPA / NIEHS).
Inconclusive results are not listed. The source made the active and inactive calls. Rule for the calls, unless noted: active = hit-call score of the fitted dose curve at least 0.9, where 1 is the maximum; inconclusive = response in the unintended direction; inactive = score below 0.9.

Legend:
[1] = read-out: Glyceraldehyde-3-phosphate dehydrogenase (Homo sapiens) (UniProt P04406); assay: CLD_GAPDH_24hr: CellzDirect (CLD) Gene Expression Assay for Baseline Control (Glyceraldehyde 3-phosphate dehydrogenase) at 24 hours (AID 2283692)
In short: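 GAPDH baseline-control readout: qNPA chemiluminescent mRNA signal in human primary hepatocytes harvested 24 h after daily dosing, normalised to 0.2% DMSO with positive fitting direction; cytotoxicity annotated by phase-contrast morphology.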

[2] = read-out: alkyl and aryl transferase (GSTA2), GSTA2 (gene 2939); assay: CLD_GSTA2_24hr: CellzDirect (CLD) Gene Expression Assay for alkyl and aryl transferase (GSTA2) at 24 hours (AID 2283693)
In short: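 GSTA2 transcript levels were quantified by quantitative nuclease protection assay in primary human hepatocytes 24 h after daily dosing with fresh solutions at multiple concentrations; 0.2% DMSO vehicle as baseline, cytotoxicity flagged morphologically.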

[3] = read-out: ABC Transporter (ABCB1), ABCB1 (gene 5243); assay: CLD_ABCB1_48hr: CellzDirect (CLD) Gene Expression Assay for ABC Transporter (ABCB1) at 48 hours (AID 2283695)
In short: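 ABCB1 mRNA was measured by quantitative nuclease protection assay (chemiluminescence) 48 h after dosing. Human hepatocyte cultures from two separate donors received fresh dosing solutions daily for two days, with 0.2% DMSO as vehicle. Positive-direction fit against DMSO.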

[4] = read-out: ABC Transporter (ABCB11), ABCB11 (gene 8647); assay: CLD_ABCB11_48hr: CellzDirect (CLD) Gene Expression Assay for ABC Transporter (ABCB11) at 48 hours (AID 2283697)
In short: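 Induction of ABCB11 mRNA relative to 0.2% DMSO, measured at 48 h by qNPA chemiluminescence. Cultured human hepatocytes (two donors) received fresh dosing solutions at several concentrations on two consecutive days.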

[5] = read-out: Cytochrome P450 3A4 (Homo sapiens) (UniProt P08684); assay: CLD_CYP3A4_48hr: CellzDirect (CLD) Gene Expression Assay for xenobiotic metabolism (CYP3A4) at 48 hours (AID 2283698)
In short: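 CYP3A4 induction read by qNPA chemiluminescence after 48 h, with fresh dosing solutions on consecutive days, in cultured human hepatocytes (two donors). Vehicle 0.2% DMSO as baseline; microscopy-based cytotoxicity annotated yes/no alongside data.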

[6] = read-out: Cytochrome P450 2C19 (Homo sapiens) (UniProt P33261); assay: CLD_CYP2C19_48hr: CellzDirect (CLD) Gene Expression Assay for xenobiotic metabolism (CYP2C19) at 48 hours (AID 2283700);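 note: fitted upward so actives raise CYP2C19 mRNA above the 0.2% DMSO vehicle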
In short: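 CYP2C19 mRNA induction read by chemiluminescent quantitative nuclease protection assay after 48 h, with fresh compound added daily for two days to cultured human liver hepatocytes. Activity fitted upward against 0.2% DMSO vehicle.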

[7] = CLD_ACTIN_48hr: CellzDirect (CLD) Gene Expression Assay for Baseline Control (Actin) at 48 hours (AID 2283702)
In short: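 Background-control actin mRNA read by qNPA chemiluminescence at 48 h. Human hepatocyte cultures from two donors received fresh multi-concentration chemical doses daily for two days; 0.2% DMSO served as vehicle baseline.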

[8] = read-out: xenobiotic metabolism (CYP1A2), CYP1A2 (gene 1544); assay: CLD_CYP1A2_48hr: CellzDirect (CLD) Gene Expression Assay for xenobiotic metabolism (CYP1A2) at 48 hours (AID 2283703)
In short: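 Cytotoxicity was flagged yes/no from morphology, while CYP1A2 transcript induction was detected by qNPA chemiluminescence after a 48-hour exposure. Human primary hepatocyte cultures from separate donors received fresh dosing solutions daily over two days, with 0.2% DMSO as vehicle and baseline.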

[9] = read-out: Broad substrate specificity ATP-binding cassette transporter ABCG2 (Homo sapiens) (UniProt Q9UNQ0); assay: CLD_ABCG2_48hr: CellzDirect (CLD) Gene Expression Assay for ABC Transporter (ABCG2) at 48 hours (AID 2283704)
In short: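 ABCG2 transcript measured at 48 h by quantitative nuclease protection (chemiluminescent) and fitted for increase relative to 0.2% DMSO. Hepatocyte cultures from separate donors got fresh compound daily over two days; morphology annotated cytotoxicity.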

[10] = read-out: xenobiotic metabolism (CYP1A1), CYP1A1 (gene 1543); assay: CLD_CYP1A1_48hr: CellzDirect (CLD) Gene Expression Assay for xenobiotic metabolism (CYP1A1) at 48 hours (AID 2283705)
In short: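 CYP1A1 transcript measured by quantitative nuclease protection (chemiluminescent) 48 h after two daily treatments of human hepatocyte cultures, versus 0.2% DMSO. Morphology-based cytotoxicity flags accompany data; two donor preparations used.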

[11] = read-out: Glyceraldehyde-3-phosphate dehydrogenase (Homo sapiens) (UniProt P04406); assay: CLD_GAPDH_48hr: CellzDirect (CLD) Gene Expression Assay for Baseline Control (Glyceraldehyde 3-phosphate dehydrogenase) at 48 hours (AID 2283706);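 note: active means higher GAPDH mRNA than DMSO vehicle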
In short: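 GAPDH baseline-control readout: qNPA chemiluminescent mRNA quantitation in human liver primary cells 48 h after daily dosing on two consecutive days, vehicle 0.2% DMSO; gain of signal fitted against DMSO, cytotoxicity flagged by phase-contrast morphology.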

[12] = read-out: organic anion transporter (SLCO1B1), SLCO1B1 (gene 10599); assay: CLD_SLCO1B1_48hr: CellzDirect (CLD) Gene Expression Assay for organic anion transporter (SLCO1B1) at 48 hours (AID 2283707)
In short: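 SLCO1B1 transcript quantified by qNPA with chemiluminescent readout after 48 h of once-daily chemical exposure. Cultured human primary hepatocytes came from two donors, with 0.2% DMSO vehicle; positive-direction fitting against DMSO, cytotoxicity flagged by morphology.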

[13] = read-out: alkyl and aryl transferase (GSTA2), GSTA2 (gene 2939); assay: CLD_GSTA2_48hr: CellzDirect (CLD) Gene Expression Assay for alkyl and aryl transferase (GSTA2) at 48 hours (AID 2283708);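 note: active means mRNA induction above DMSO vehicle baseline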
In short: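 GSTA2 mRNA quantified by qNPA chemiluminescence in human primary hepatocyte lysates after 48 h of daily fresh chemical dosing. Increases fitted against 0.2% DMSO vehicle baseline; cytotoxicity from morphology annotated yes/no.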

[14] = read-out: Cytochrome P450 2C9 (Homo sapiens) (UniProt P11712); assay: CLD_CYP2C9_48hr: CellzDirect (CLD) Gene Expression Assay for xenobiotic metabolism (CYP2C9) at 48 hours (AID 2283701; active = hit-call score of the fitted dose curve at least 0.9, where 1 is the maximum; inactive = score below 0.9)
In short: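 mRNA level measured by quantitative nuclease protection (S1 digestion, chemiluminescent detection) in lysates of human primary hepatocytes exposed 48 h with daily re-dosing. Induction fitted positively versus 0.2% DMSO; morphology-based cytotoxicity flagged yes/no.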

[15] = read-out: glucuronosyltransferase (UGT1A1), UGT1A1 (gene 54658); assay: CLD_UGT1A1_48hr: CellzDirect (CLD) Gene Expression Assay for glucuronosyltransferase (UGT1A1) at 48 hours (AID 2283709);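 note: actives increase expression relative to DMSO so potency refers to induction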
In short: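 Quantitative nuclease protection assay (chemiluminescent) for UGT1A1 mRNA at 48 h in human hepatocyte cultures from two donors, redosed daily with fresh solutions. Induction fitted relative to 0.2% DMSO; phase-contrast morphology annotated cytotoxicity.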

[16] = read-out: sulfotransferase (SULT2A), SULT2A1 (gene 6822); assay: CLD_SULT2A_48hr: CellzDirect (CLD) Gene Expression Assay for sulfotransferase (SULT2A) at 48 hours (AID 2283710);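 note: hits raise SULT2A1 transcript above the 0.2% DMSO vehicle baseline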
In short: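 SULT2A1 transcript measured by qNPA chemiluminescence in human primary hepatocyte cultures after 48 h, with fresh dosing solutions on two consecutive days; gain-of-signal fitting against 0.2% DMSO vehicle; cytotoxicity annotated from phase-contrast morphology.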

[17] = read-out: sulfotransferase (SULT2A), SULT2A1 (gene 6822); assay: CLD_SULT2A_24hr: CellzDirect (CLD) Gene Expression Assay for sulfotransferase (SULT2A) at 24 hours (AID 2283694)
In short: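 mRNA is measured by qNPA: probe hybridisation, S1 nuclease digestion, chemiluminescence, in lysates from human primary hepatocytes harvested 24 h after daily dosing. Vehicle was 0.2% DMSO. Phase-contrast microscopy flagged cytotoxicity (yes/no).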

[18] = read-out: glucuronosyltransferase (UGT1A1), UGT1A1 (gene 54658); assay: CLD_UGT1A1_24hr: CellzDirect (CLD) Gene Expression Assay for glucuronosyltransferase (UGT1A1) at 24 hours (AID 2283696)
In short: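 UGT1A1 transcript induction was measured by quantitative nuclease protection assay (chemiluminescence) in human hepatocyte cultures 24 h after daily fresh dosing, with 0.2% DMSO as vehicle and baseline.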

[19] = read-out: Cytochrome P450 2B6 (Homo sapiens) (UniProt P20813); assay: CLD_CYP2B6_48hr: CellzDirect (CLD) Gene Expression Assay for xenobiotic metabolism (CYP2B6) at 48 hours (AID 2283699);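 note: actives raise transcript level above DMSO so potency reflects induction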
In short: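 CYP2B6 transcript induction, read by quantitative nuclease protection (S1 digestion, chemiluminescent detection) 48 h after dosing, is fitted upward against 0.2% DMSO. Cultured human liver primary cells, two donor preparations, received fresh chemical daily over multiple concentrations.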

Measured: AC50

Sequence of Broad substrate specificity ATP-binding cassette transporter ABCG2 (Homo sapiens) (Q9UNQ0 whole entry, looked up): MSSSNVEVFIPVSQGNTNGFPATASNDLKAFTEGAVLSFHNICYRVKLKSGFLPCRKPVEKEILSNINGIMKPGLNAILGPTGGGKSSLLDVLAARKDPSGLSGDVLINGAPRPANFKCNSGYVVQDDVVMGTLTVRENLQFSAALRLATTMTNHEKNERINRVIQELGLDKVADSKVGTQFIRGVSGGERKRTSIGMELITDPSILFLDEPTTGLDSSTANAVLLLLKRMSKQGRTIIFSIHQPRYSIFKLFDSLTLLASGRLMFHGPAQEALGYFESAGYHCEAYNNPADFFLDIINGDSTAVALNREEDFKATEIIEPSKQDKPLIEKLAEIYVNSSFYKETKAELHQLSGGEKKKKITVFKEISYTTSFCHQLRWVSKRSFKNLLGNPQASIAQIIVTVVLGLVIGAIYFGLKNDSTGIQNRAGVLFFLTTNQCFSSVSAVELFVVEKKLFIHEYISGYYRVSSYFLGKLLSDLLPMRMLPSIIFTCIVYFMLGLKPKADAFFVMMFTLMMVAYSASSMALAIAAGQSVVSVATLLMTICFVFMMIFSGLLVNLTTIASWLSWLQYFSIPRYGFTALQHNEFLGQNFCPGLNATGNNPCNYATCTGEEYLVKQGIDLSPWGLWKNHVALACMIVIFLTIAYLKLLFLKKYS
Sequence of Cytochrome P450 3A4 (Homo sapiens) (P08684 whole entry, looked up): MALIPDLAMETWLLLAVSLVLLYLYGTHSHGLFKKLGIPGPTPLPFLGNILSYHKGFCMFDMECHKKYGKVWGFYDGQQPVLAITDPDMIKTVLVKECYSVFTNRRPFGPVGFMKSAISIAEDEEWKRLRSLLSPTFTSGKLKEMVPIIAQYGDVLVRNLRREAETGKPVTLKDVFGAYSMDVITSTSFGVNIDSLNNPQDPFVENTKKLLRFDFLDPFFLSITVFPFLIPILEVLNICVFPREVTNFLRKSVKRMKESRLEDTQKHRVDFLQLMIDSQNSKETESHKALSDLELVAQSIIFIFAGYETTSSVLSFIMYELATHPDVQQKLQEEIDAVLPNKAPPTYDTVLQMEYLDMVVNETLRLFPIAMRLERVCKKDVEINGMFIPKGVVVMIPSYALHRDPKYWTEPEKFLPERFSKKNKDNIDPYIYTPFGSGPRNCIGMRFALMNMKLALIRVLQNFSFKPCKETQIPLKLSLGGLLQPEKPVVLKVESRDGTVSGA
Sequence of Glyceraldehyde-3-phosphate dehydrogenase (Homo sapiens) (P04406 whole entry, looked up): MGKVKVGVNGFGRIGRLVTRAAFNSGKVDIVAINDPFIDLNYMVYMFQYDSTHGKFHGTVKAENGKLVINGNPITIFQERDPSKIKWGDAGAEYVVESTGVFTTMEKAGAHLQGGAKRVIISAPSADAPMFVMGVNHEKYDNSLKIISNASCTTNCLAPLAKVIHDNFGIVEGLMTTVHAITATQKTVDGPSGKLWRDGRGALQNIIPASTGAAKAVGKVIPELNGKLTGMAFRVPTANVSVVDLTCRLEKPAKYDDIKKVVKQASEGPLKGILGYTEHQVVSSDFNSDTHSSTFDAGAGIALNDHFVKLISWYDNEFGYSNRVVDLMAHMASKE
Sequence of Cytochrome P450 2C19 (Homo sapiens) (P33261 whole entry, looked up): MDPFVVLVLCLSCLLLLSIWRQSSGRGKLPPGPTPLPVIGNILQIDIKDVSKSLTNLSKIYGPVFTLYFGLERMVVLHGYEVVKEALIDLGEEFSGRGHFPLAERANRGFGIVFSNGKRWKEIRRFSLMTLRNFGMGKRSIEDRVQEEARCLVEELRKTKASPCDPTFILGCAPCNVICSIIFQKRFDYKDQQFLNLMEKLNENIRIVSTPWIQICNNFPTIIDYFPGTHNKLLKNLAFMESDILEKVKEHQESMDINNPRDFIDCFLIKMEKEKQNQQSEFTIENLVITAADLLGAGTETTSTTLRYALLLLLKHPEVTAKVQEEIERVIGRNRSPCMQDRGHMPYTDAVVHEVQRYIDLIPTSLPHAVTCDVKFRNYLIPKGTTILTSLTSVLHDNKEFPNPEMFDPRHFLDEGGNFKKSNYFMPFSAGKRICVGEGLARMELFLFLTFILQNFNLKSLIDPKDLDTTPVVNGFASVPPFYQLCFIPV

Clc1nc(Cl)nc(Nc2ccccc2Cl)n1
inactive: [1] | [2] | [3] | [4] | [5] | [6] | [7] | [8] | [9] | [10] | [11] | [12] | [13]

CS(=O)(=O)c1ccc(C(=O)C2C(=O)CCCC2=O)c([N+](=O)[O-])c1
inactive: [1] | [2] | [3] | [4] | [6] | [14] | [7] | [8] | [9] | [11] | [13] | [15] | [16]

CN=C=S
inactive: [1] | [2] | [17] | [18] | [5] | [6] | [7] | [9] | [11] | [13] | [15]

CNC(=O)Oc1cccc2ccccc12
active: [19] 4.42 µM | [8] 3.23 µM | [10] 3.57 µM
inactive: [1] | [2] | [18] | [5] | [13]

COCc1cnc(C2=NC(C)(C(C)C)C(=O)N2)c(C(=O)O)c1 (centres undefined)
inactive: [2] | [17] | [3] | [18] | [4] | [5] | [19] | [8] | [10] | [11] | [15] | [16]

O=C1C2CC=CCC2C(=O)N1SC(Cl)(Cl)Cl (centres undefined)
inactive: [1] | [2] | [4] | [6] | [9] | [10] | [12] | [13] | [16]

N#CN=C1SCCN1Cc1ccc(Cl)nc1
active: [5] 20 µM | [19] 9.25 µM
inactive: [1] | [2] | [3] | [18] | [4] | [6] | [14] | [8] | [9] | [12] | [13] | [16]

Clc1cccc(C(Cl)(Cl)Cl)n1
inactive: [2] | [17] | [3] | [18] | [14] | [7] | [8] | [9] | [11] | [12] | [13] | [16]
active: [5] 3.02 µM | [10] 3.97 µM
